{
  "source": "PubChem BioAssay (EPA / NIEHS)",
  "note": "Results filed as inconclusive are left out. Activity calls are given as the source filed them. Rule for the calls: active = hit-call score of the fitted dose curve at least 0.9, where 1 is the maximum; inconclusive = response in the unintended direction; inactive = score below 0.9.",
  "data": [
    {"assay": "CCTE_Shafer_MEA_dev_bursting_electrodes_number: CCTE's Neural Network Formation Assay for Number of Bursting Electrodes, Shafer Lab (AID 2284043)", "experimental": "CCTE_Shafer_MEA_dev assay is conducted using Axion Biosystems 48 well microelectrode array (MEA) plates and Maestro recording system. Each well of the MEA plate contains a grid of 16 microelectrodes embedded in the culture surface. Electrically active cells, such as neurons, can be cultured over the electrodes, and electrical activity in these cells can be recorded extracellularly. The spontaneous firing of neurons is captured from each electrode on a microsecond timescale providing both temporally and spatially precise data. […] The CCTE_Shafer_MEA_dev assay uses primary cultures of rat cortical neurons. Recordings are made on days post-plating 5, 7, 9 and 12. As these cultures mature over time, neural networks develop functional activity and form cohesive networks in which electrical activity can be highly coordinated. CCTE_Shafer_MEA_dev_bursting_electrodes_number is 1 of 19 assay components of the CCTE_Shafer_MEA_dev assay. It measures the number of electrodes in a well with a burst rate of at least 1 burst (temporally-clustered group of action potential firing) every 2 minutes during a recording in a microelectrode array (MEA) using Axion Biosystems Maestro 768 channel amplifier with the AxIS adaptive spike detector. To collapse across multiple recordings made on days post-plating 5, 7, 9 and 12, the trapezoidal area-under-the-curve of the component is calculated.Data from the assay component CCTE_Shafer_MEA_dev_bursting_electrodes_number was analyzed into 1 assay endpoint. This assay endpoint, CCTE_Shafer_MEA_dev_bursting_electrodes_number, was analyzed in the negative analysis fitting direction relative to DMSO as the negative control and baseline of activity. Using a type of functional reporter, gain or loss-of-signal activity can be used to understand electrical activity.\nOn the day prior to culture, each well was coated thoroughly with 150 uL of 0.05% polyethyleneimine (PEI, Sigma Cat P3143) in 50 mM HEPES (Sigma Cat H7523) at a pH of 8. The plate was incubated at 37C for one hour. PEI was rinsed out with 500 uL of sterile water three times. Plates were stored at 4C until the day of culture. This culture was plated at a seeding density of 1.5 x 10^5 cells/well on a 48-well MEA plate, prepared as described above. Cells were administered via a 25 uL media/laminin ([…]; Sigma Cat L2020-1MG) drop directly onto the microelectrode array, as adding the cells with the laminin results in better attachment than pre-coating with laminin. After 2 hours, an additional 475 uL of cortical media was added and the cells returned to the incubator. Exposure starts at day 0 of plating and is continued over twelve days of network development until the experiment is terminated. Cells are fed with fresh medium on DIV 5 and 9, following the recordings on those days. The entire volume of media in the well is exchanged and any vehicle or compound treatment is renewed. Complete details are found in OP-NHEERL/ISTD/SBB/TJS/2015-03-r0 (available on request, email shafer.tim@epa.gov). Measurement of the electrical activity is non-invasive, and recordings can be made from the same plate over multiple different days of the culture. In cortical neurons, this allows for the measurement of extracellular action potentials over the period during which networks form in the MEA plate.", "values": [
      {"smiles": "CNC(=O)CSP(=O)(OC)OC", "outcome": "inactive"},
      {"smiles": "C=CCOC(F)(C(F)(F)F)C(F)(F)F", "outcome": "inactive"},
      {"smiles": "CC(=O)C(F)(F)C(F)(F)F", "outcome": "inactive"},
      {"smiles": "Cc1cc(C(F)(C(F)(F)F)C(F)(F)F)ccc1NC(=O)c1cccc(I)c1C(=O)NC(C)(C)CS(C)(=O)=O", "AC50": "11.3 µM (active)"},
      {"smiles": "O=S(=O)(F)C(F)(F)C(F)(F)C(F)(F)C(F)(F)F", "outcome": "inactive"},
      {"smiles": "Cc1ccccc1OP(=O)(Oc1ccccc1C)Oc1ccccc1C", "AC50": "15 µM (active)"},
      {"smiles": "OC(Cc1ccccc1Cl)(Cn1[nH]cnc1=S)C1(Cl)CC1", "note": "(stereo not drawn)", "AC50": "29.9 µM (active)"},
      {"smiles": "CC(C)[C@@H](Nc1ccc(C(F)(F)F)cc1Cl)C(=O)OC(C#N)c1cccc(Oc2ccccc2)c1", "note": "(stereo partly drawn)", "AC50": "14.5 µM (active)"},
      {"smiles": "CC1(C)[C@H](C(=O)O[C@H](C#N)c2cccc(Oc3ccccc3)c2)[C@@H]1/C=C(\\Cl)C(F)(F)F", "AC50": "12.9 µM (active)"},
      {"smiles": "C=CC(F)(C(F)(F)F)C(F)(F)C(F)(F)F", "note": "(stereo not drawn)", "outcome": "inactive"},
      {"smiles": "NC(=O)c1ccc(N)nc1", "AC50": "5.44 µM (active)"},
      {"smiles": "CCOCn1c(-c2ccc(Cl)cc2)c(C#N)c(Br)c1C(F)(F)F", "AC50": "4.44 µM (active)"},
      {"smiles": "FC(F)OCC(F)(F)C(F)(F)F", "outcome": "inactive"}
    ]}
  ]
}
